From ChEMBL document CHEMBL3433997, “St. Jude Leishmania screening dataset” (2016)

Biological target: Solute carrier family 2, facilitated glucose transporter member 1 (Homo sapiens) (UniProt P11166)
Assay: ST_JUDE_LEISH: Cytotoxicity at 2uM final concentration against transgenic Leishmania Mexicana promastigotes LmGLUT1 that are glucose transport deficient and complemented with the human glucose transporter GLUT1. Activity is measured by DNA content using SYBR green in vitro
Type: functional

Sequence of Solute carrier family 2, facilitated glucose transporter member 1 (Homo sapiens) (P11166 whole entry): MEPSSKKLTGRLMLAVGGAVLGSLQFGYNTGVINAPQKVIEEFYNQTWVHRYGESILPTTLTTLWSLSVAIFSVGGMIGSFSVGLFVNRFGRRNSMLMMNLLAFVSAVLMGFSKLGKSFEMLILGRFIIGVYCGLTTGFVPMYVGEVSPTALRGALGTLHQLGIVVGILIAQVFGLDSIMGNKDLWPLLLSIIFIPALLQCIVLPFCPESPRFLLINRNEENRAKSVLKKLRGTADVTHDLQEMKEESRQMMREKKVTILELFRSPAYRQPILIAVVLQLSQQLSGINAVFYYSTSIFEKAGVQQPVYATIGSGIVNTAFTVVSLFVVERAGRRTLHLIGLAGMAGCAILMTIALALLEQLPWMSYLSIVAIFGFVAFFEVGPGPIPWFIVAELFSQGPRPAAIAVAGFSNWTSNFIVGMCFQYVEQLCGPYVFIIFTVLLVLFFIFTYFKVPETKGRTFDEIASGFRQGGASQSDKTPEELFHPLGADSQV

Compound | inhibition [%]
CC(NC(=O)NC1CCC(CCN2CCCc3ccccc32)CC1)c1cccc2ccccc12 (stereo not given) | 0.93
CCN(CC1CCN(CC2(O)CCOCC2)CC1)c1cc(C)nc(Nc2ccc(Cl)cc2)n1 | -1.01
CC(C)(C)C1CCC(C(=O)c2ccc3ccccc3c2O)CC1 (stereo not given) | 1.28
O=C(NCc1cccs1)[C@H](Cc1ccccc1)Nc1ccnc(NCCc2ccccc2)n1 | -0.12
CC(CCCCCC(=O)Nc1ccc(CC(C)NCCc2cccc(Cl)c2)cc1)NCCc1cccc(Cl)c1 (stereo not given) | 12.9
CC(C)CNCc1ccc(-c2cccc(CN(C(=O)NCCc3ccccc3)C3CCN(Cc4ccccc4)CC3)c2)cc1 | 9.24
O=[N+]([O-])c1ccc(Nc2nc(N/N=C/c3cccc(O)c3)nc(N3CCCC3)n2)cc1 | 3.46
O=c1cc(NCCCNCc2cc(Br)ccc2F)[nH]c2ccccc12 | -1.01
N=C(N)c1ccc(Nc2nc(Nc3ccc(-c4ccccc4)cc3)ncc2[N+](=O)[O-])cc1 | 3.15
CCN(CC)CCN(CCCc1ccc(-c2ccc(C(F)(F)F)cc2)cc1)C(=O)Cn1c(CCc2cccc(F)c2F)nc(=O)c2c1CCC2 | -2.04
Cc1ccccc1-c1nc2c(CN3CCC(O)(c4ccccc4)CC3)c(O)ccc2[nH]1 | 11.5
Cc1cc(OCCN2CCCCC2)ccc1NC(=O)c1cccc2c(=O)n(Cc3ccc(Cl)cc3)cnc12 | 103
Cc1ccc(C2CC(=O)CC(c3ccccn3)C2[N+](=O)[O-])cc1 (stereo not given) | -0.44
CCOc1ccc(C(=O)Nc2cc(Br)c3c(c2)CNCC3)cc1Br | 11.7
Cc1nnsc1C(=O)Nc1ccc(-c2cccc(-c3nc4cc(C(F)(F)F)ccc4[nH]3)c2)cc1 | 0.51
OC(CNCc1ccccc1OCc1ccccc1)c1cccc(Cl)c1 (stereo not given) | 5.6
O=C(Nc1ccc(OC2CCN(Cc3ccc(F)cc3)CC2)c(Cl)c1)c1ccoc1 | 2.65
CN1CCC[C@@H](Oc2cc3c(cc2Br)CCN3C(=O)Nc2ccc(-c3ccncc3)c(Cl)c2)C1 | 2.29
c1ccc(Oc2ccc(Nc3ccnc4cc(-c5ccc(CN6CCOCC6)o5)ccc34)cc2)nc1 | -1.57
Cn1nccc1C(=O)NCCNCc1cccc(-c2cccc(-c3nc4cc(F)ccc4[nH]3)c2)c1 | 3.43

Compound | inhibition [%]
CC1CN(CC(O)Cn2c3ccc(Br)cc3c3cc(Br)ccc32)CC(C)O1 (stereo not given) | 2.95
O=C(Nc1ccc(CCNCCCc2ccccc2)cc1)Nc1ccc(Cl)c(Cl)c1 | -0.55
CN(C)c1ccc(CN2CCC(NC(=O)c3ccc(-c4ccccc4F)s3)CC2)cc1 | -0.33
Cc1cc(-c2ccc(CNCc3ccsc3)cc2)ccc1S(=O)(=O)NCCN1CCCC1 | 61.3
C=CCN1C(=O)c2[nH]nc(-c3cc(C)c(C)cc3O)c2C1c1cccc(Br)c1 (stereo not given) | 2.03
CC1CCC(NCc2c(O)ccc3ccccc23)CC1 (stereo not given) | 2.01
COc1c(CN2CCCC2)cccc1-c1cc2c(-c3ccc(C(=O)O)c(C(C)C)c3)ccnc2[nH]1 | 3
CCC(C(=O)Nc1cc(=O)[nH]c2nc(-c3ccco3)nn12)c1ccccc1 (stereo not given) | 0.95
O=C(NCCc1ccc(F)cc1)c1ccc(N2CCN(c3ccncc3)CC2)nc1 | 2.72
CC(C)(CNC(=O)C1CCN(CCOc2ccc(F)c(F)c2)CC1)c1nc(-c2ccc(Cl)c(O)c2)c(-c2ccncc2)[nH]1 | 4.62
Cc1ccc(O)cc1Nc1ccnc2cc(-c3ccc(CN4CCCCC4)o3)ccc12 | 14.4
O=C(N[C@H]1CCN(Cc2ccc(OC3CCN(Cc4ccccc4)CC3)c(Cl)c2)C1)c1ccc(Cl)c(Cl)c1 | 0.44
Cc1cccc(-c2nn(-c3ccccc3)c3[nH]c(=O)c(CN4CCSCC4)cc23)c1 | -2.69
Cn1nc(-c2cccc(CNCc3ccccc3)c2)c2cnc(NC3CCCC3)nc21 | -0.97
Cc1cccc2nc(-c3cccc(-c4ccc(CNCc5cccc(N)c5)cc4)c3)[nH]c12 | -2.78
CC[C@H](C)CNC(=O)c1cncc(-c2cccc(CN(C)C3CCN(C)CC3)c2)c1 | 2.22
COCCNCc1ncsc1-c1ccc2c(Nc3cc(O)c(Cl)cc3F)ccnc2c1 | 3.19
Cc1nc(C(=O)N2CCCC[C@H]2CNC(=O)c2ccc(-c3ccc(N4CCCC4=O)cc3C)cc2)c(-c2ccc(F)cc2)s1 | -1.91
Cc1nc(C)c(-c2ccc(Oc3ccc(Cl)c(Cl)c3)cc2)c(O)c1Cl | 1.91
CC(=O)Nc1ccc(C(=O)Nc2ccc(-c3cccc(-c4nc5cccc(C)c5[nH]4)c3)cc2)cn1 | -3.82

Biological target: Hexose transporter 1 (Plasmodium falciparum) (UniProt O97467)
Assay: ST_JUDE_LEISH: Cytotoxicity at 2uM final concentration against transgenic Leishmania Mexicana promastigotes LmPfHT that are glucose transport deficient and complemented with the Plasmodium falciparum hexose transporter. Activity is measured by DNA content using SYBR green in vitro
Type: functional

Compound | inhibition [%]
CC(NC(=O)NC1CCC(CCN2CCCc3ccccc32)CC1)c1cccc2ccccc12 (stereo not given) | 1.8
CCN(CC1CCN(CC2(O)CCOCC2)CC1)c1cc(C)nc(Nc2ccc(Cl)cc2)n1 | 0.27
CC(C)(C)C1CCC(C(=O)c2ccc3ccccc3c2O)CC1 (stereo not given) | -0.87
O=C(NCc1cccs1)[C@H](Cc1ccccc1)Nc1ccnc(NCCc2ccccc2)n1 | -1.06
CC(CCCCCC(=O)Nc1ccc(CC(C)NCCc2cccc(Cl)c2)cc1)NCCc1cccc(Cl)c1 (stereo not given) | 10.6
CC(C)CNCc1ccc(-c2cccc(CN(C(=O)NCCc3ccccc3)C3CCN(Cc4ccccc4)CC3)c2)cc1 | 11
O=[N+]([O-])c1ccc(Nc2nc(N/N=C/c3cccc(O)c3)nc(N3CCCC3)n2)cc1 | 3.1
O=c1cc(NCCCNCc2cc(Br)ccc2F)[nH]c2ccccc12 | -0.63
N=C(N)c1ccc(Nc2nc(Nc3ccc(-c4ccccc4)cc3)ncc2[N+](=O)[O-])cc1 | 3.65
CCN(CC)CCN(CCCc1ccc(-c2ccc(C(F)(F)F)cc2)cc1)C(=O)Cn1c(CCc2cccc(F)c2F)nc(=O)c2c1CCC2 | -0.48
Cc1ccccc1-c1nc2c(CN3CCC(O)(c4ccccc4)CC3)c(O)ccc2[nH]1 | 8.82
Cc1cc(OCCN2CCCCC2)ccc1NC(=O)c1cccc2c(=O)n(Cc3ccc(Cl)cc3)cnc12 | 104
Cc1ccc(C2CC(=O)CC(c3ccccn3)C2[N+](=O)[O-])cc1 (stereo not given) | 0.92
CCOc1ccc(C(=O)Nc2cc(Br)c3c(c2)CNCC3)cc1Br | 12.7
Cc1nnsc1C(=O)Nc1ccc(-c2cccc(-c3nc4cc(C(F)(F)F)ccc4[nH]3)c2)cc1 | 0.86
OC(CNCc1ccccc1OCc1ccccc1)c1cccc(Cl)c1 (stereo not given) | 4.24
O=C(Nc1ccc(OC2CCN(Cc3ccc(F)cc3)CC2)c(Cl)c1)c1ccoc1 | 2.09
CN1CCC[C@@H](Oc2cc3c(cc2Br)CCN3C(=O)Nc2ccc(-c3ccncc3)c(Cl)c2)C1 | 2.77
c1ccc(Oc2ccc(Nc3ccnc4cc(-c5ccc(CN6CCOCC6)o5)ccc34)cc2)nc1 | -1.03
Cn1nccc1C(=O)NCCNCc1cccc(-c2cccc(-c3nc4cc(F)ccc4[nH]3)c2)c1 | 3.28

Compound | inhibition [%]
CC1CN(CC(O)Cn2c3ccc(Br)cc3c3cc(Br)ccc32)CC(C)O1 (stereo not given) | 2.45
O=C(Nc1ccc(CCNCCCc2ccccc2)cc1)Nc1ccc(Cl)c(Cl)c1 | -0.63
CN(C)c1ccc(CN2CCC(NC(=O)c3ccc(-c4ccccc4F)s3)CC2)cc1 | -1.02
Cc1cc(-c2ccc(CNCc3ccsc3)cc2)ccc1S(=O)(=O)NCCN1CCCC1 | 21.9
C=CCN1C(=O)c2[nH]nc(-c3cc(C)c(C)cc3O)c2C1c1cccc(Br)c1 (stereo not given) | 1.25
CC1CCC(NCc2c(O)ccc3ccccc23)CC1 (stereo not given) | 1.89
COc1c(CN2CCCC2)cccc1-c1cc2c(-c3ccc(C(=O)O)c(C(C)C)c3)ccnc2[nH]1 | 2.05
CCC(C(=O)Nc1cc(=O)[nH]c2nc(-c3ccco3)nn12)c1ccccc1 (stereo not given) | 1.55
O=C(NCCc1ccc(F)cc1)c1ccc(N2CCN(c3ccncc3)CC2)nc1 | 0.74
CC(C)(CNC(=O)C1CCN(CCOc2ccc(F)c(F)c2)CC1)c1nc(-c2ccc(Cl)c(O)c2)c(-c2ccncc2)[nH]1 | 4.16
Cc1ccc(O)cc1Nc1ccnc2cc(-c3ccc(CN4CCCCC4)o3)ccc12 | 12.2
O=C(N[C@H]1CCN(Cc2ccc(OC3CCN(Cc4ccccc4)CC3)c(Cl)c2)C1)c1ccc(Cl)c(Cl)c1 | 2.06
Cc1cccc(-c2nn(-c3ccccc3)c3[nH]c(=O)c(CN4CCSCC4)cc23)c1 | -2.03
Cn1nc(-c2cccc(CNCc3ccccc3)c2)c2cnc(NC3CCCC3)nc21 | 0
Cc1cccc2nc(-c3cccc(-c4ccc(CNCc5cccc(N)c5)cc4)c3)[nH]c12 | -1.49
CC[C@H](C)CNC(=O)c1cncc(-c2cccc(CN(C)C3CCN(C)CC3)c2)c1 | 2.75
COCCNCc1ncsc1-c1ccc2c(Nc3cc(O)c(Cl)cc3F)ccnc2c1 | 3.29
Cc1nc(C(=O)N2CCCC[C@H]2CNC(=O)c2ccc(-c3ccc(N4CCCC4=O)cc3C)cc2)c(-c2ccc(F)cc2)s1 | -0.31
Cc1nc(C)c(-c2ccc(Oc3ccc(Cl)c(Cl)c3)cc2)c(O)c1Cl | 1.63
CC(=O)Nc1ccc(C(=O)Nc2ccc(-c3cccc(-c4nc5cccc(C)c5[nH]4)c3)cc2)cn1 | -0.04
